From PubChem BioAssay (NCATS)
Records with an inconclusive call do not appear. Active and inactive are the calls of the source. Unless noted, calls follow the shape of the dose curve; as a rule, active = well fitted curve in the direction sought with a large enough effect; inconclusive = small, poorly fitted or top-dose-only effect, or another doubt; inactive = no such curve, though single readings can be large; an effect the other way counts as inactive or inconclusive. Where a SMILES comes first, the peptide text is derived from it.

Experiments:
[1] = qHTS to identify inhibitors of the type 1 interferon - major histocompatibility complex class I in skeletal muscle: primary screen against the NCATS Pharmaceutical Collection (AID 1347407);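 also: luminescence of HiBiT knocked into endogenous HLA-B as interferon-induced MHC class I level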; also: potency is read from the fitted curve at half-maximal effect
Summary of the method: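 Cells were seeded with 4 ng/ml IFN-beta, incubated 1 h, then dosed with compounds over eight 1:5 steps up to 46 uM final. After 24 h at 37 C, HiBiT lytic reagent was added and luminescence read after 10 min lysis in the dark.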

[2] = biological target: Protein phosphatase 1D (Homo sapiens) (UniProt O15297); experiment: RapidFire Mass Spectrometry qHTS Assay for Modulators of WT P53-Induced Phosphatase 1 (WIP1) (AID 1347424);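 also: amount of dephosphorylated VEPPL-S-QETFS peptide product formed by WIP1; series mostly up to about 63 µM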
Summary of the method: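 WIP1 (10 nM final) was preincubated 1 h at room temperature with compounds in Tris-HCl pH 7.5, 30 mM MgCl2, TCEP, EGTA, BSA; 2 uM VEPPL-pS-QETFS phosphopeptide was added for 5 min, quenched with formic acid, and dephosphorylated product quantified by RapidFire MS.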

[3] = biological target: Protein phosphatase 1D (Homo sapiens) (UniProt O15297); experiment: Rhodamine-PBP qHTS Assay for Modulators of WT P53-Induced Phosphatase 1 (WIP1) (AID 1347425)
Summary of the method: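 5 nM WIP1 + 10 uM Rh-PBP, 50 mM Tris pH 7.5, 30 mM MgCl2, 1 mM TCEP, 0.1 mM EGTA, BSA; cpds pinned, 1 hr RT; + 10 uM phosphopeptide; fluorescence 1-min reads x 11 min; delta = f1 - f0.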

[4] = Primary qHTS for inhibitors of La Crosse Virus (LACV) - induced cell death in SH-SY5Y cells (AID 1508616);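 also: top concentration of the series differs between compounds; higher means more rescue of cells from virus-induced death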
Summary of the method: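 SH-SY5Y cells (6000/well) plated 24 h, then given compounds by pin transfer and LACV at 0.01 MOI for 6 days at 37C. Viability measured by ATPLite luminescence, normalized to infected DMSO and uninfected DMSO.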

[5] = biological target: Calcium and integrin-binding protein 1 (Homo sapiens) (UniProt Q99828); experiment: Primary qHTS for Identification of Calcium Integrin Binding Protein 1 (CIB1) Competitor (AID 1508620);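 also: GST tagged CIB1 binding a fluorescein labelled alphaIIb integrin peptide tracer; top concentration of the series differs between compounds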
Summary of the method: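 Fluorescence polarization competition: CIB1-GST (1 uM final) preincubated with compound 15 min at room temperature, then FITC-labeled alphaIIb peptide (100 nM final) added for another 15 min. Polarization read at Ex 480/Em 540.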

[6] = Primary qHTS for small molecule stabilizers of the endoplasmic reticulum resident proteome: Secreted ER Calcium Modulated Protein (SERCaMP) assay (AID 1508630)
Summary of the method: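 GLuc-SERCaMP-expressing SH-SY5Y cells, pretreated 16 h with compound, are challenged with thapsigargin to empty ER calcium stores; after 4 h, coelenterazine is added directly to the medium and luminescence is imaged.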

[7] = biological target: Cytochrome P450 3A4 (Homo sapiens) (UniProt P08684); experiment: Cytochrome P450 family 3 subfamily A member 4 (CYP3A4) small molecule antagonists: luciferase qHTS assay (AID 1645841; active = well fitted curve in the direction sought with a large enough effect in the repeat runs; an effect the other way counts as inactive or inconclusive; also: nearly all actives have a fitted effect of over 45% in size)
Summary of the method: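 P450-Glo CYP3A4 enzyme with proluciferin substrate was preincubated with DMSO-dissolved compounds for 10 min at room temperature. NADPH regeneration solution started a 1 h reaction. Detection reagent stopped it, and luminescence was read after 20 min.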

[8] = biological target: Cytochrome P450 2D6 (Homo sapiens) (UniProt P10635); experiment: Cytochrome P450 family 2 subfamily D member 6 (CYP2D6) small molecule antagonists: luciferase biochemical (cell-free) qHTS assay (AID 1645840; active = well fitted curve in the direction sought with a large enough effect in the repeat runs; an effect the other way counts as inactive or inconclusive; also: nearly all actives have a fitted effect of over 55% in size; also: potency is read from the fitted curve at half-maximal effect)
Summary of the method: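 P450-Glo luminescent screen: recombinant CYP2D6 enzyme–proluciferin substrate mix preincubated with compound 10 min at room temperature, then NADPH regeneration added for 1 h at room temperature. Detection reagent added for 20 min; luciferin light read as relative luminescence units.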

[9] = biological target: Cytochrome P450 2C9 (Homo sapiens) (UniProt P11712); experiment: Cytochrome P450 family 2 subfamily C member 9 (CYP2C9) small molecule antagonists: luciferase biochemical (cell-free) qHTS assay (AID 1645842; active = well fitted curve in the direction sought with a large enough effect in the repeat runs; an effect the other way counts as inactive or inconclusive; also: nearly all actives have a fitted effect of over 55% in size; also: potency is read from the fitted curve at half-maximal effect)
Summary of the method: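 Luminescence, after 20 min with luciferin detection reagent, reflected CYP2C9 turnover during a 1 h NADPH-driven reaction at 37C. Enzyme-substrate mix contained 0.4% bovine serum albumin and was preincubated with compound 10 min at room temperature.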

[10] = A High-Content qHTS Against Drug Library for the Identification of Small Molecules that Inhibit DYT1 Early Onset Primary Dystonia-Associated Cell Pathology (AID 1645839; calls by dose curve; also: series mostly up to about 46 µM)
Summary of the method: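 Readout: %pathology, the punctate EGFP-TorsinA distribution from imaging, as the primary channel and cell count as the toxicity counterscreen. HEK293 Flp-In cells expressing delE TorsinA were induced with tetracycline and treated with compound for 48 h.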

Measured: Potency

Calcium and integrin-binding protein 1 (Homo sapiens), sequence (Q99828 whole entry, looked up): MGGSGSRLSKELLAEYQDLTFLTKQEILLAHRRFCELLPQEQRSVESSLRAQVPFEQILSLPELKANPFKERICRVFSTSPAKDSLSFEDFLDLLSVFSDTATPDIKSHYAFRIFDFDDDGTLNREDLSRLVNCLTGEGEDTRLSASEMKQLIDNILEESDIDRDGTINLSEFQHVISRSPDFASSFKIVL
Cytochrome P450 2D6 (Homo sapiens), sequence (P10635 whole entry, looked up): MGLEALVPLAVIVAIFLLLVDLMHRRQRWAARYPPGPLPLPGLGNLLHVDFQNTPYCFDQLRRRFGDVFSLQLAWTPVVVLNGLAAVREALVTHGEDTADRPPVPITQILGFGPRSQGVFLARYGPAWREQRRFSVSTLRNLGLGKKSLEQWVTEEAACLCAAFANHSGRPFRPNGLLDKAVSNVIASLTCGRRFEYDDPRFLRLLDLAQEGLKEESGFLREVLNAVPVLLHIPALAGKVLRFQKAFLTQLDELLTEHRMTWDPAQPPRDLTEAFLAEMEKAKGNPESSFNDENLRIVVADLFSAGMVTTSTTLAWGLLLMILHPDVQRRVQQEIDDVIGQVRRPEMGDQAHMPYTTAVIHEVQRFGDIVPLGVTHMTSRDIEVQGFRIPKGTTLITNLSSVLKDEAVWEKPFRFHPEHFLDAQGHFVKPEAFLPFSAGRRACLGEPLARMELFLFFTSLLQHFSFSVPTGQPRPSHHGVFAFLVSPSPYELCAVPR
Cytochrome P450 2C9 (Homo sapiens), sequence (P11712 whole entry, looked up): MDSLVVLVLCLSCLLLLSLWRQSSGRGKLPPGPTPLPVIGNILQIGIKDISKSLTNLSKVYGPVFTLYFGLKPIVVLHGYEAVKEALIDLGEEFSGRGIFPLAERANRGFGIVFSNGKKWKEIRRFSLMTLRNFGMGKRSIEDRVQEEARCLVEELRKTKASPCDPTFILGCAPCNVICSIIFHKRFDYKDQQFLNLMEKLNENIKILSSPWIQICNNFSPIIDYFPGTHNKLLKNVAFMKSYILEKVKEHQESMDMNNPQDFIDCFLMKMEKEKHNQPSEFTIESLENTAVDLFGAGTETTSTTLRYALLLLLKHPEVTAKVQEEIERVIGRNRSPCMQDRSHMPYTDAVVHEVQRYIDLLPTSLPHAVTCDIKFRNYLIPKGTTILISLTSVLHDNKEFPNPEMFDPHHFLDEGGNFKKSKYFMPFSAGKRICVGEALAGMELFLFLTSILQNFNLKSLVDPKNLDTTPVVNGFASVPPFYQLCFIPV
Protein phosphatase 1D (Homo sapiens), sequence (O15297 whole entry, looked up): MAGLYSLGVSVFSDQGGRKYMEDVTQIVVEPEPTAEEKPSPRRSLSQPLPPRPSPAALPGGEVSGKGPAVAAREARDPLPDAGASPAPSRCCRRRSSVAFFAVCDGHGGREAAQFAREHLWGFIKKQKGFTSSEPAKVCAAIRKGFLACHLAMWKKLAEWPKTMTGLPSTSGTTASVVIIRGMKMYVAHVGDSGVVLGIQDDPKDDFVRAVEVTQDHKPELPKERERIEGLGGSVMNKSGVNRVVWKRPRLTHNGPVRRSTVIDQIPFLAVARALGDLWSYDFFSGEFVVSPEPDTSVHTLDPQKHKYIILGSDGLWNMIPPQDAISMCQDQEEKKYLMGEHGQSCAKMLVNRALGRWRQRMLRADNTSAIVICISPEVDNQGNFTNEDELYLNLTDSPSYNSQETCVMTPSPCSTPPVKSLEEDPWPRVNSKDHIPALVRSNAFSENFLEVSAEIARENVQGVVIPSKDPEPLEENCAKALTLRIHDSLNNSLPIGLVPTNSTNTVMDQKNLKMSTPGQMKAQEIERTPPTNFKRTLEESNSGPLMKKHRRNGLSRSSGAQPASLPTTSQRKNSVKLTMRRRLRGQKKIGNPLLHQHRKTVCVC
Cytochrome P450 3A4 (Homo sapiens), sequence (P08684 whole entry, looked up): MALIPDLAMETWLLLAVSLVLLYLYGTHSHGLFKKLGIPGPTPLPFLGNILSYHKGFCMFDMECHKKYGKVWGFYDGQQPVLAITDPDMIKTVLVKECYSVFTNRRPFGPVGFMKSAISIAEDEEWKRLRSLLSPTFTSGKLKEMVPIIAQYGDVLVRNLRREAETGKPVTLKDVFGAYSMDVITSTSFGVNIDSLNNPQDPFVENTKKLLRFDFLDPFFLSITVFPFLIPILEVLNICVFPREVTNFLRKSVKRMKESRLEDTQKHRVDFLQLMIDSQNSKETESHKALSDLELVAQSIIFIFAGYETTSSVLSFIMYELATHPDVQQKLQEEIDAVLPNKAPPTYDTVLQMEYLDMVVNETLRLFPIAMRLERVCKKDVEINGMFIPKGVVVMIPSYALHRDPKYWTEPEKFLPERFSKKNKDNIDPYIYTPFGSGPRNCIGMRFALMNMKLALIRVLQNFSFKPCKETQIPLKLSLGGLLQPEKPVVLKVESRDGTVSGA

OCc1cccnc1
not listed: [8] | [9] | [10]
inactive: all other assays above

Cc1cc(=O)oc2cc(O[C@@H]3SC[C@@H](O)[C@H](O)[C@H]3O)ccc12
not listed: [7] | [10]
inactive: all other assays above

CC(CCc1ccc2c(c1)OCO2)NN (stereo unspecified)
active: [9] 15.5 µM
not listed: [7] | [8]
inactive: all other assays above

CC(NC(CCc1ccccc1)C(=O)O)C(=O)N1C(=O)N(C)CC1C(=O)O (stereo unspecified)
not listed: [7] | [10]
inactive: all other assays above

C=CC[N+]1([C@H]2C[C@H]3[C@@H]4CC[C@H]5C[C@H](OC(C)=O)[C@@H](N6CCCCC6)C[C@]5(C)[C@H]4CC[C@]3(C)[C@H]2OC(=O)CC)CCCCC1
not listed: [7] | [8]
inactive: all other assays above

CN1[C@@H]2CC[C@H]1CC(NC(=O)n1c(=O)[nH]c3ccccc31)C2 (stereo partly specified)
active: [8] 1.55 µM
not listed: [7] | [10]
inactive: all other assays above

O=S(=O)(O)c1ccc2nc(-c3ccccc3)[nH]c2c1
active: [8] 9.77 µM
not listed: [7] | [9] | [10]
inactive: all other assays above

c1ccc(C(O[C@H]2CCCN(CCc3ccc4c(c3)OCO4)C2)c2ccccc2)cc1
active: [8] 0.0123 µM | [9] 24.5 µM
not listed: [7] | [10]
inactive: all other assays above

CCCc1ncc(C(=O)O)s1
not listed: [7]
inactive: all other assays above

CC(=O)OC/C=C(C)/C=C/C=C(C)/C=C/C1=C(C)CCCC1(C)C
active: [9] 15.5 µM
not listed: [7] | [8]
inactive: all other assays above

CCOC(=O)C(=O)c1csc(NC=O)n1
active: [8] 19.5 µM
not listed: [7] | [10]
inactive: all other assays above

CC(=O)N[C@@H](CO)C(=O)N[C@@H](CC(=O)O)C(=O)N[C@@H](CCCCN)C(=O)N1CCC[C@H]1C(=O)O (Ac-SDKP-OH)
not listed: [7]
inactive: all other assays above

COC(=O)c1ccc(NC(C)=O)cc1OC
not listed: [7]
inactive: all other assays above

CCC(=O)O[C@]1(C(=O)COC)[C@@H](C)C[C@H]2[C@@H]3CCC4=CC(=O)C=C[C@]4(C)C3(F)[C@@H](O)C[C@@]21C (stereo partly specified)
active: [9] 24.5 µM
not listed: [7] | [8]
inactive: all other assays above

CCC(CN)=C(c1ccccc1)c1ccccc1
active: [8] 3.63 µM | [9] 11.5 µM
not listed: [7] | [10]
inactive: all other assays above

CC(C)=CCNc1ncnc2c1ncn2[C@@H]1O[C@H](CO)[C@@H](O)[C@H]1O
active: [1] 7.45 µM
not listed: [7] | [10]
inactive: all other assays above

Cc1cc(CCCOc2c(C)cc(-c3noc(C(F)(F)F)n3)cc2C)on1
active: [9] 19.5 µM
not listed: [7] | [8] | [10]
inactive: all other assays above

O=C(CCCCCCCCC#CI)Oc1ccccc1
active: [8] 5.42 µM | [9] 16.2 µM
not listed: [7]
inactive: all other assays above

CC(C)=CCC/C(C)=C/CC/C(C)=C/C(=O)OCC(=O)[C@@]1(O)CC[C@H]2[C@@H]3CCC4=CC(=O)C=C[C@]4(C)[C@H]3[C@@H](O)C[C@@]21C
active: [9] 1.74 µM
not listed: [7] | [10]
inactive: all other assays above

CCCCCOc1ccccc1/C(=C\SC)n1ccnc1
active: [8] 0.977 µM | [9] 3.89 µM
not listed: [7] | [10]
inactive: all other assays above

CCOC(=O)c1ccc(NC(=O)CN2CCCCC2)cc1
not listed: [7] | [8]
inactive: all other assays above

CCOC(=O)N1CCC(n2c(=O)[nH]c3cc(Cl)ccc32)CC1
active: [9] 11 µM
not listed: [7] | [8]
inactive: all other assays above

CC(C)(Oc1ccc(Cl)cc1)C(=O)OCCCOC(=O)C(C)(C)Oc1ccc(Cl)cc1
active: [9] 7.76 µM
not listed: [7]
inactive: all other assays above
